± gives the standard deviation of the averaged measurements. In all, about 33,000 sequences were measured (“E-score (rank enrichment, -0.5 to 0.5)”: median about -0.0068, highest 2% from about 0.24 on). Only a selection was taken, and the highest values are over-represented in it overall.
These sequences were tested on muMax20 (Max(13-93) K31hArg/K57hArg, M65Nle) (assay: PBM 8-mer E-score (E-score (rank enrichment, -0.5 to 0.5)); higher = stronger preferential binding).
Protocol: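 Protein binding microarray (universal PBM chip covering all 10-mers in fixed probe flanks) with chemically synthesized human Max(13-93) bHLH-LZ analogs (not full-length Max) bearing noncanonical residues (hArg, Tha, Aib, Nle at 65) and aromatic Cys staples. Read-out per 8-mer (and its reverse complement): E-score (rank-based enrichment, -0.5 to 0.5) and Z-score of median probe intensity.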

| Sequence | PBM 8-mer E-score |
| --- | --- |
| AATATGTA | 0.124 ± 0.0062 |
| ATACCTAC | 0.129 ± 0.12 |
| CTGAGCAG | -0.139 ± 0.067 |
| ATAATATA | 0.263 ± 0.042 |
| GTGAATTA | 0.191 ± 0.067 |
| ATCGGTGC | -0.0954 ± 0.028 |
| AGCCGATG | -0.155 ± 0.04 |
| AGCATGCA | 0.284 ± 0.11 |
| AGCATTCC | -0.123 ± 0.17 |
| CAATATTC | 0.0728 ± 0.011 |
| AGATGTGA | 0.11 ± 0.04 |
| ATCCCCGG | -0.16 ± 0.024 |
| ACCAGCCC | -0.112 ± 0.14 |
| GAAGGGCA | 0.156 ± 0.0064 |
| AAACATGA | 0.169 ± 0.031 |
| ACAAAAAA | 0.249 ± 0.033 |
| GATAGCGA | -0.086 ± 0.082 |
| AGCACTAG | 0.0808 ± 0.12 |
| AAAGGCCG | 0.275 ± 0.088 |
| ACGCACAG | -0.11 ± 0.11 |
| TAACGAGA | 0.263 ± 0.054 |
| GCCATATA | 0.0868 ± 0.0087 |
| GCATCAGA | 0.0605 ± 0.012 |
| AAAGCATA | 0.249 ± 0.045 |
| ACATTTGG | 0.0453 ± 0.092 |

| Sequence | PBM 8-mer E-score |
| --- | --- |
| ATTATTAG | 0.247 ± 0.061 |
| ATGGACTA | 0.128 ± 0.015 |
| CTATGTGA | 0.0996 ± 0.088 |
| ACGTGGTG | 0.336 ± 0.015 |
| TAGACTCA | -0.163 ± 0.0053 |
| CATATATA | 0.271 ± 0.095 |
| ATTGTAAG | 0.16 ± 0.042 |
| CGTGCACA | 0.098 ± 0.028 |
| CACATATG | 0.131 ± 0.036 |
| ACATGTTG | 0.271 ± 0.022 |
| AATGAATG | 0.259 ± 0.058 |
| GGGCGTAA | -0.0137 ± 0.039 |
| AATTGATA | 0.232 ± 0.016 |
| GAGCACCC | -0.166 ± 0.061 |
| AGTAGCTC | -0.0686 ± 0.0062 |
| AGGTTAGG | 0.0305 ± 0.073 |
| ATACAGTG | 0.2396 ± 0.0022 |
| AGGGTGCG | -0.107 ± 0.027 |
| CTGGAGCC | -0.177 ± 0.015 |
| ATGTAATA | 0.2587 ± 0.0011 |
| ATTTCCTA | 0.137 ± 0.029 |
| CATGTATA | 0.228 ± 0.034 |
| AATTGTAA | 0.196 ± 0.011 |
| ACAACAAC | 0.125 ± 0.024 |
| AACCCATC | -0.108 ± 0.085 |

| Sequence | PBM 8-mer E-score |
| --- | --- |
| CTTACTAC | 0.197 ± 0.1 |
| AACATACG | 0.278 ± 0.03 |
| CTCCGAGC | -0.0246 ± 0.032 |
| AATACATG | 0.205 ± 0.015 |
| ATTTTCAC | -0.00186 ± 0.074 |
| ATCTACAA | 0.126 ± 0.062 |
| ATTCATTG | 0.148 ± 0.014 |
| ATATTATC | 0.0756 ± 0.14 |
| AAATGTAG | 0.0928 ± 0.084 |
| ACATGTAT | 0.307 ± 0.067 |
| GGCGGGAA | -0.0111 ± 0.026 |
| ATGTAACG | 0.122 ± 0.029 |
| TACTATAA | 0.284 ± 0.021 |
| CTAACGCC | -0.0238 ± 0.038 |
| ATGTAAAG | 0.244 ± 0.038 |
| CTTCTACC | 0.00215 ± 0.038 |
| ATTTGATA | 0.176 ± 0.046 |
| ATAACATG | 0.199 ± 0.064 |
| ATATAGTA | 0.281 ± 0.048 |
| ACGTGCGG | 0.105 ± 0.078 |
| GACGTGTA | 0.0986 ± 0.0068 |
| GGGGTGAA | 0.0293 ± 0.058 |
| ATGGTAAA | 0.13 ± 0.053 |
| GCACGTCC | -0.0223 ± 0.063 |
| GAATACCA | 0.121 ± 0.025 |

| Sequence | PBM 8-mer E-score |
| --- | --- |
| AGACAATA | 0.2983 ± 0.00038 |
| AGAATAAT | 0.116 ± 0.05 |
| AAAACAGC | 0.0469 ± 0.026 |
| ACCCAGAC | -0.109 ± 0.007 |
| AAAGCGCA | 0.0206 ± 0.012 |
| AACGTGTC | 0.145 ± 0.043 |
| ATGCATGG | 0.132 ± 0.097 |
| GTCTAGTA | 0.252 ± 0.03 |
| GAAACGGC | 0.0377 ± 0.059 |
| ATTAATAA | 0.274 ± 0.0099 |
| AATAATAC | 0.16 ± 0.018 |
| AGATGTGG | -0.0064 ± 0.024 |
| ATATACTC | 0.128 ± 0.077 |
| AACTTCGA | 0.0671 ± 0.04 |
| CTATAATA | 0.165 ± 0.0056 |
| CTTATGGA | -0.0576 ± 0.026 |
| AAAAAAAG | 0.178 ± 0.016 |
| TCACTCAA | 0.0768 ± 0.022 |
| GCGTGGAC | 0.0607 ± 0.05 |
| TATGATAA | 0.181 ± 0.063 |
| CATGCAAC | 0.327 ± 0.012 |
| AATTATAA | 0.189 ± 0.036 |
| GCGCCTCA | -0.0397 ± 0.1 |
| CACATGTC | 0.12 ± 0.087 |
| ACTTGATA | 0.242 ± 0.033 |

| Sequence | PBM 8-mer E-score |
| --- | --- |
| AATGTCAT | 0.0752 ± 0.093 |
| ACCGCGTC | -0.131 ± 0.011 |
| GGAAACAA | 0.0706 ± 0.057 |
| AAAAAGAT | 0.24 ± 0.03 |
| AAATAACG | 0.309 ± 0.086 |
| GCCCATTA | -0.0555 ± 0.034 |
| AAATTGTT | 0.136 ± 0.14 |
| GCTTTTAA | 0.00199 ± 0.15 |
| TGCTCGAA | 0.069 ± 0.0081 |
| AAAAAGAC | 0.0949 ± 0.026 |
| GCCCTCGA | -0.118 ± 0.0058 |
| CATCGGGC | -0.209 ± 0.08 |
| GTTATACA | 0.195 ± 0.095 |
| GGAAATAA | 0.154 ± 0.013 |
| GATGAATC | 0.0791 ± 0.018 |
| ACATTATA | 0.21 ± 0.031 |
| GAGGGGCC | -0.0409 ± 0.045 |
| ACTGATTA | 0.0963 ± 0.055 |
| ATAATTAT | 0.276 ± 0.0028 |
| CCCCACCC | 0.165 ± 0.027 |
| CCGTCGTC | -0.109 ± 0.011 |
| GGGCGCCC | -0.131 ± 0.0098 |
| ACGTTCCT | 0.0666 ± 0.011 |
| AATAAAAT | 0.0637 ± 0.011 |
| CACAGGTG | -0.0404 ± 0.033 |

| Sequence | PBM 8-mer E-score |
| --- | --- |
| AATATTAA | 0.304 ± 0.025 |
| AAAACCTC | 0.104 ± 0.039 |
| GCGTGCAC | 0.208 ± 0.024 |
| CACGCGTG | 0.314 ± 0.11 |
| CCGTGCTA | -0.0534 ± 0.02 |
| AATTATAT | 0.147 ± 0.044 |
| CTTAGACC | -0.135 ± 0.073 |
| ATCTACTG | -0.00673 ± 0.085 |
| ATCATACA | 0.28 ± 0.069 |
| TGTATAAA | 0.207 ± 0.0065 |
| AATAAAAG | 0.281 ± 0.011 |
| GACATGGC | 0.0454 ± 0.031 |
| AATGAATT | 0.238 ± 0.013 |
| TGGCAAAA | -0.0471 ± 0.026 |
| AGCTCCTG | -0.171 ± 0.17 |
| AACGTGGT | 0.285 ± 0.029 |
| TAAGATTA | 0.129 ± 0.04 |
| GACTAAGC | -0.239 ± 0.043 |
| AAAACAGT | 0.252 ± 0.029 |
| ATAGTTAG | 0.0831 ± 0.052 |
| TGTGTGAA | 0.183 ± 0.038 |
| CTCGGGTC | -0.292 ± 0.04 |
| CACGGGAG | 0.00455 ± 0.05 |
| ATATCGCG | 0.0599 ± 0.043 |
| AGCACCCG | -0.159 ± 0.024 |

| Sequence | PBM 8-mer E-score |
| --- | --- |
| CACGTGGA | 0.459 ± 0.037 |
| AGAATACC | 0.142 ± 0.0044 |
| GCAGATGA | 0.0628 ± 0.064 |
| CCTTTACG | 0.24 ± 0.01 |
| AACGGCCA | -0.0219 ± 0.0033 |
| AACATACT | 0.0528 ± 0.0084 |
| CTCTCCCA | 0.00928 ± 0.07 |
| CACAACAA | 0.205 ± 0.098 |
| GATAAAGA | 0.195 ± 0.048 |
| GCACCCGA | -0.265 ± 0.009 |
| GTGTACAA | 0.1868 ± 0.0017 |
| AATAGGGG | 0.0563 ± 0.032 |
| TATATACA | 0.178 ± 0.03 |
| AAGATTTG | 0.0326 ± 0.071 |
| ATTTTATA | 0.231 ± 0.038 |
| ACGTGGAC | 0.27 ± 0.08 |
| ATTTCACC | 0.0208 ± 0.092 |
| CGCACCAG | -0.0279 ± 0.043 |
| CATGCTGA | 0.2602 ± 0.0021 |
| CATATACC | 0.0712 ± 0.07 |
| ACTAATAC | 0.158 ± 0.089 |
| GAATGTGA | 0.0628 ± 0.06 |

— the supplement of paper PMC12636033
